Experimental findings from PubChem BioAssay AID1259313 (Sanford-Burnham Center for Chemical Genomics, 2017) are described below.

The structures appear in SMILES notation. In all, about 340,000 compounds went through this assay and about 8,500 (2.5%) were called active. The sample as a whole holds a higher share of actives than the screen did. Unmarked numbers belong to inactive results.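 The calls were made as follows: active = melting temperature shift of at least 10% of the positive control shift, at one fixed dose; inactive = the rest.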

This experiment deals with Glutamate receptor ionotropic, NMDA 3A (GRIN3A) ligand-binding domain. The experiment in a line: NR3A LBD thermal stabilization by compounds – biophysical, differential scanning fluorimetry, uHTS, primary screen (AID 1259313). The following applies: at 25 µM, stronger effect = higher value, 0% = protein alone, 100% = glycine-bound protein. (Differential scanning fluorimetry follows unfolding on heating by fluorescence.)
For the compound `Oc1ccc(-c2nc3ccccc3nc2-c2ccc(O)cc2O)c(O)c1`, the Tm shift relative to glycine control is -6.22%.

Regarding `CCCCc1cc(=O)oc2cc(C)cc(OCc3nn[nH]n3)c12`, the Tm shift relative to glycine control was 14.2% (active).

Consider `O=C(Cn1cc(C(=O)c2cccs2)c2ccccc21)NCc1cccs1`, for which the Tm shift relative to glycine control was -6.3%.

Turning to `CCN(CC)S(=O)(=O)c1ccc(C(=O)N2CCN(C3=NS(=O)(=O)c4ccccc43)CC2)cc1`, the Tm shift relative to glycine control is 0.26%.

For the compound `CC(NC(=O)c1ccccc1)C(=O)OCC(=O)Nc1cccc(S(=O)(=O)N2CCCC2)c1` (stereo unspecified), the Tm shift relative to glycine control is -1.26%.

Regarding `COCCN1C2=C(COC(C)(C)C2)C(=S)NC1c1ccccc1` (stereo unspecified), the Tm shift relative to glycine control was -0.64%.

For the compound `CN(CC(=O)NCCc1ccc(S(N)(=O)=O)cc1)CC(=O)Nc1ccc(F)c(F)c1F`, the Tm shift relative to glycine control is -1.98%.

For the compound `Cc1cccc(CC(=O)N2CCN=C2SCc2ccc([N+](=O)[O-])cc2)c1`, the Tm shift relative to glycine control was -0.64%.

Consider `O=C(NCCCn1ccnc1)/C(=C\c1ccccc1F)NC(=O)c1ccccc1`, for which the Tm shift relative to glycine control is -0.09%.

Regarding `O=C(COC(=O)CSc1nnc(-c2ccc(Cl)cc2)o1)Nc1cc(Cl)cc(Cl)c1`, the Tm shift relative to glycine control is 19.4% (active).

On to `CN(CC(=O)Nc1ccc(OC(F)F)cc1)S(=O)(=O)/C=C/c1ccccc1`, for which the Tm shift relative to glycine control is -9.87%.

As to `O=C(O)c1cc(S(=O)(=O)N(Cc2ccccc2)c2cccc(C(F)(F)F)c2)ccc1Cl`, the Tm shift relative to glycine control is 2.79%.

As to `Cc1ccc(C)c(OCCC(=O)OCC(=O)c2ccc3c(c2)NC(=O)CO3)c1`, the Tm shift relative to glycine control is 1.04%.

`COc1cc2[nH]c(=S)n(CCN3CCCCC3C)c(=O)c2cc1OC` (stereo unspecified): the Tm shift relative to glycine control was -1.68%.

As to `CCc1ccc(NC(=O)Cn2nnc(C(=O)NCc3ccc4c(c3)OCO4)c2N)cc1`, the Tm shift relative to glycine control is 8.72%.

As to `COc1ccc(Cl)cc1NS(=O)(=O)c1cccc(C(=O)NC2CCC(O)CC2)c1` (stereo unspecified), the Tm shift relative to glycine control was 0.97%.

Turning to `CCOC(=O)c1c(-c2ccccc2)oc2cc(Br)c(O)cc12`, the Tm shift relative to glycine control was 13.8% (active).

For `C=CCNC(=O)C1CC2c3ccccc3C1c1ccccc12` (stereo unspecified), the Tm shift relative to glycine control was 1.25%.

On to `CCOc1ccc(NC(=O)CC2C(=O)N(c3ccccc3)C(=O)N2CCOC)cc1` (stereo unspecified), for which the Tm shift relative to glycine control is -0.16%.

For `C=CCc1cccc(/C=N/NC(=O)COc2ccc(-n3cnnn3)cc2)c1O`, the Tm shift relative to glycine control was 24.6% (active).

In the case of `COC(=O)C1=C(C)NC2=C(C(=O)c3ccccc32)C1c1ccc(-c2ccc(C(=O)O)cc2)o1` (stereo unspecified), the Tm shift relative to glycine control was 30% (active).

Regarding `C/C(=N/Nc1ccc(Cl)cc1)c1cnnc(-c2ccccc2)n1`, the Tm shift relative to glycine control was 10.3% (active).

Regarding `C=CCc1cccc2cc(C(=O)N3CCN(C(=O)OCC)CC3)c(=O)oc12`, the Tm shift relative to glycine control is -2.65%.

In the case of `COc1ccc(-c2ccc3nnc(SCC(=O)Nc4ccc(NC(C)=O)cc4)n3n2)cc1`, the Tm shift relative to glycine control was -5.8%.

With `CC(=O)C(CC(=O)N1CCCC1)C(=O)Nc1ccc(Cl)cc1` (stereo unspecified), the Tm shift relative to glycine control was -1.13%.

As to `CC(C)c1cc(C(=O)N/N=C/C(Br)=C/c2ccccc2)n[nH]1`, the Tm shift relative to glycine control was 6.56%.

For the compound `Cc1ccc(NC(=O)c2cccc(S(=O)(=O)N3CCCc4ccccc43)c2)nc1`, the Tm shift relative to glycine control was 2.57%.

As to `CNC(=O)c1nnn(-c2ccccc2)c1C(=O)NC`, the Tm shift relative to glycine control was 4.23%.

Turning to `COc1ccccc1C(=O)NC(CCSC)C(=O)N1CCN(C(C)=O)CC1` (stereo unspecified), the Tm shift relative to glycine control is -1.22%.

Take `Cc1ccc(-c2nnc(CN3CCN(C)CC3)o2)cc1`: the Tm shift relative to glycine control was 0.59%.

Regarding `O=C(CNC(=O)c1cccs1)N/N=C/c1cccc(Br)c1`, the Tm shift relative to glycine control is -2.08%.

Take `Cc1cc(C)c(C)c(S(=O)(=O)N2CCN(C(=O)c3ccc4c(=O)n5c(nc4c3)CCC5)CC2)c1C`: the Tm shift relative to glycine control is -1.83%.

`Cn1c(Nc2cccc(Cl)c2)nc2ccccc21`: the Tm shift relative to glycine control is 8.46%.

Take `COc1cc(OC)cc(C(=O)Nc2ncc3c(n2)CC(C)(C)CC3=O)c1`: the Tm shift relative to glycine control was -0.38%.

With `C=CCn1c(SCc2ccc(Cl)c(Cl)c2)nnc1C(CO)NC(=O)c1ccc(OC)cc1` (stereo unspecified), the Tm shift relative to glycine control was -6.08%.

On to `Cc1cccc(C(=O)Nc2nnc(Cc3c[nH]c4ccccc34)s2)c1`, for which the Tm shift relative to glycine control was -7.42%.

Consider `Cc1occc1C(=O)Nc1cccc(S(=O)(=O)N2CCOCC2)c1`, for which the Tm shift relative to glycine control is 0.26%.

Turning to `O=C(O)CSc1c2c(nc3cc(C(=O)Nc4cccc(C(F)(F)F)c4)ccc13)CCCC2`, the Tm shift relative to glycine control was -1.44%.

In the case of `CC1CC(C)CN(CC(=O)Nc2ccc(S(N)(=O)=O)cc2)C1` (stereo unspecified), the Tm shift relative to glycine control is 10% (active).

For the compound `COC(=O)C1(O)CC(C(C)C)=NN1C(=O)c1ccc(Cl)cc1` (stereo unspecified), the Tm shift relative to glycine control was -4.26%.

As to `Cc1ccc(C(=O)N/C(=C/c2cccs2)C(=O)N2CCCCC2)cc1`, the Tm shift relative to glycine control was -1.69%.

With `Oc1ccc(/C=N/N(Cc2ccccc2)c2ccccc2)cc1`, the Tm shift relative to glycine control is 8.8%.

Turning to `Cc1ccc2oc(=O)c3cnn(CC(=O)N4CCN(c5ccccn5)CC4)c3c2c1`, the Tm shift relative to glycine control is 0.6%.

For `CC(=O)Nc1ccc(NC(=O)c2ccc3c(c2)C(=O)N(c2ccccc2C)C3=O)cc1`, the Tm shift relative to glycine control was -0.29%.

Regarding `Cc1sc(NC(=O)c2ccc3ncsc3c2)c(C(N)=O)c1C`, the Tm shift relative to glycine control is 28.4% (active).

With `CC(=O)n1c(C=Nc2ccccc2)c(O)c2ccccc21`, the Tm shift relative to glycine control is 0.18%.
